Measurements taken from PubChem BioAssay AID651656 (NMMLSC, 2012).
Values without a mark were called inactive.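 Rule for the calls: active = viability at the highest tested concentration below 50%; inactive = the rest.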

Assay: viability loss, K562-ABCB6 cells – cell-based, CellTiter-Glo luminescence, PowderSet01 powders, cytotoxicity control for ABCB6 inhibitor project, dose response (AID 651656)
Settings: 18 h; series mostly up to 100 µM; viability: at the top concentration

Q: With `CCc1ccc(NC(=O)c2nc(S(=O)(=O)Cc3ccccc3)ncc2Cl)cc1` as the compound, how does the “viability” value read?
A: 72.5%

Q: Which “viability” value does the source give for `CC(=O)Nc1ccc(NC(=O)c2nc(S(=O)(=O)Cc3ccccc3)ncc2Cl)cc1` here?
A: 83.2%

Q: With `CC(=O)Nc1ccc(NC(=O)c2nc(S(=O)(=O)Cc3cccc(C)c3)ncc2Cl)cc1` as the compound, how does the “viability” value read?
A: 63.3%

Q: Which “viability” value does the source give for `CCOc1ccccc1NC(=O)c1nc(S(=O)(=O)Cc2cccc(C)c2)ncc1Cl` here?
A: 65.6%
